Laboratory results as given in article PMC7862700, “An all-to-all approach to the identification of sequence-specific readers for epigenetic DNA modifications on cytosine”.

Assays:
Test in all cases: DAPPL (digital affinity profiling via proximity ligation, sequencing); 10 mM Tris-HCl pH 7.5, 50 mM NaCl, 1 mM DTT, 4% glycerol, room temperature, 30 min; GST-TFs on glutathione beads, 16-mer random dsDNA library, 0.1% formaldehyde crosslink after washing; high values mean tight binding
FLI1 = target: T1, FLI1 (Homo sapiens, UniProt Q01543 1-452); conditions: protein: recombinant; tags: N-terminal GST; dsDNA, one strand shown
T1 sequence: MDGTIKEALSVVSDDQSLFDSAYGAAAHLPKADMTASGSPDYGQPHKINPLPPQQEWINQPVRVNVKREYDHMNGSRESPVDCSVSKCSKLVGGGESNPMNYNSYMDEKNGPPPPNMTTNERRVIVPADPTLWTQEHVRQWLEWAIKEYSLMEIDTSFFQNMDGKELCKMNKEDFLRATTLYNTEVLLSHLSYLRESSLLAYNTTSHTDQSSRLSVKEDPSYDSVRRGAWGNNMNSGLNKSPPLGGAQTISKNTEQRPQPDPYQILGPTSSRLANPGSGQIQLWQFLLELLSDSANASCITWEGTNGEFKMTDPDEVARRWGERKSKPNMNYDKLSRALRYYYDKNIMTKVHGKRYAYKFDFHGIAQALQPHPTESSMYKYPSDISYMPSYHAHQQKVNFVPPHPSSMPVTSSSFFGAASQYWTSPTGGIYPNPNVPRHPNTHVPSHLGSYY
In short: (§1)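 In yeast, human transcription factors were expressed with a GST fusion, then pulled down on glutathione beads and given DNA barcodes. Pooled with a tag-only sample, they were exposed to 200 nmole of a 16-mer random double-stranded DNA library (Tris/NaCl/DTT/glycerol buffer, room temperature, 30 min), washed, crosslinked with 0.1% formaldehyde, proximity-ligated using BsaI/T4 ligase for 1 h at 37 °C, PCR-amplified and read on an Illumina NextSeq500. Each hexamer's frequency of reads for a factor, divided by the matching frequency for the tag-only sample, gives the binding signal.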

ELK1 = target: T2, ELK1 (Homo sapiens, UniProt P19419 1-428); conditions: protein: recombinant; tags: N-terminal GST; dsDNA, one strand shown
T2 sequence: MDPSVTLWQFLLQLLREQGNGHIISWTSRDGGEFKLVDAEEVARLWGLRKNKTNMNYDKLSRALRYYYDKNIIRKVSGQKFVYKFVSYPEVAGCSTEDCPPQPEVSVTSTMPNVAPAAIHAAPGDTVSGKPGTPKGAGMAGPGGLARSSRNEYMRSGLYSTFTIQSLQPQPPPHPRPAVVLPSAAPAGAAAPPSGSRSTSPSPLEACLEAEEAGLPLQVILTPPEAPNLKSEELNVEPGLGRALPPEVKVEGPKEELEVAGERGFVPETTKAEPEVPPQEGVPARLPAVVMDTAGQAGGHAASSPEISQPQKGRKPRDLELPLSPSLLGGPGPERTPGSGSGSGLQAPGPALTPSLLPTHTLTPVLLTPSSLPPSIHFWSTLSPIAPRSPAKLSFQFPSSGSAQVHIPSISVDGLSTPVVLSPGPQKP
In short: as §1

GABPA = target: T3, GABPA (Homo sapiens, UniProt Q06546 1-454); conditions: protein: recombinant; tags: N-terminal GST; dsDNA, one strand shown
T3 sequence: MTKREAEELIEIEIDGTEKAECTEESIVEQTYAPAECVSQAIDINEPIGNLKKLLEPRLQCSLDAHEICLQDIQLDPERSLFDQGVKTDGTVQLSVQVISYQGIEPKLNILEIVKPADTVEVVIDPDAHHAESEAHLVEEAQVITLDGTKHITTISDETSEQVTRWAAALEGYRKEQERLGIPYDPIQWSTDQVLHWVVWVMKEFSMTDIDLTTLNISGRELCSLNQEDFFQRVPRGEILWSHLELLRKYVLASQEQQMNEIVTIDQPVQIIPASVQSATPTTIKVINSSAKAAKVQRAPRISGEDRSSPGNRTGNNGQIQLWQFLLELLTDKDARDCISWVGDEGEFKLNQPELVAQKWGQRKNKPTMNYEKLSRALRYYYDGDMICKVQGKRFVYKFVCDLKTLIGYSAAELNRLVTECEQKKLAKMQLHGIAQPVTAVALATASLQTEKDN
In short: as §1

ERG = target: T4, ERG (Homo sapiens, UniProt P11308 1-479); conditions: protein: recombinant; tags: N-terminal GST; dsDNA, one strand shown
T4 sequence: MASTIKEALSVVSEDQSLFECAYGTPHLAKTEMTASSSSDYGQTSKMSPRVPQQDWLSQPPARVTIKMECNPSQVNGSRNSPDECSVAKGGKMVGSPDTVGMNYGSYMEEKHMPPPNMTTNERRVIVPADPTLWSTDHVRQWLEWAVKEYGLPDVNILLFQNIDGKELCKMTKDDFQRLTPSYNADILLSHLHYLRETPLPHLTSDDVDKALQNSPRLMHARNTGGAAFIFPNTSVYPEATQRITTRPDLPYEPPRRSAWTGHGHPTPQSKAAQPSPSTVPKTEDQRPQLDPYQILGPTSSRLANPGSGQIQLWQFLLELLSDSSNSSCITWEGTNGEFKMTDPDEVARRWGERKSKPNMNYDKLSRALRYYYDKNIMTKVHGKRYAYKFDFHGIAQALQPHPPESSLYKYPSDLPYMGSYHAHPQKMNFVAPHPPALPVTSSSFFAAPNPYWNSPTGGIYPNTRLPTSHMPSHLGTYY
In short: as §1

ELF1 = ELF1 (Homo sapiens, UniProt P32519 1-619); conditions: protein: recombinant; tags: N-terminal GST; dsDNA, one strand shown
In short: as §1

EHF = target: T5, EHF (Homo sapiens, UniProt Q9NZC4 1-300); conditions: protein: recombinant; tags: N-terminal GST; dsDNA, one strand shown
T5 sequence: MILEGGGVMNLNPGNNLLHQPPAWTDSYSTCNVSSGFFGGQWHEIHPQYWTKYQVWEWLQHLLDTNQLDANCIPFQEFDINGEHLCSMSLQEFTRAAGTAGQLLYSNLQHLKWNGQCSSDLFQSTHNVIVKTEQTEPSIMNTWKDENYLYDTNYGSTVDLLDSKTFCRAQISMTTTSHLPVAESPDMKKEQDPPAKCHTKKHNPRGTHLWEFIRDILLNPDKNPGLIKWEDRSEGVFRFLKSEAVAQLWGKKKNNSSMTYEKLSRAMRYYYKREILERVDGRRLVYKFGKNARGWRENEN
In short: as §1

SPI1 = SPI1 (Homo sapiens, UniProt P17947 1-270); conditions: protein: recombinant; tags: N-terminal GST; dsDNA, one strand shown
In short: as §1

SPIB = SPIB (Homo sapiens, UniProt Q01892 1-262); conditions: protein: recombinant; tags: N-terminal GST; dsDNA, one strand shown
In short: as §1

ELK3 = target: T6, ELK3 (Homo sapiens, UniProt P41970 1-407); conditions: protein: recombinant; tags: N-terminal GST; dsDNA, one strand shown
T6 sequence: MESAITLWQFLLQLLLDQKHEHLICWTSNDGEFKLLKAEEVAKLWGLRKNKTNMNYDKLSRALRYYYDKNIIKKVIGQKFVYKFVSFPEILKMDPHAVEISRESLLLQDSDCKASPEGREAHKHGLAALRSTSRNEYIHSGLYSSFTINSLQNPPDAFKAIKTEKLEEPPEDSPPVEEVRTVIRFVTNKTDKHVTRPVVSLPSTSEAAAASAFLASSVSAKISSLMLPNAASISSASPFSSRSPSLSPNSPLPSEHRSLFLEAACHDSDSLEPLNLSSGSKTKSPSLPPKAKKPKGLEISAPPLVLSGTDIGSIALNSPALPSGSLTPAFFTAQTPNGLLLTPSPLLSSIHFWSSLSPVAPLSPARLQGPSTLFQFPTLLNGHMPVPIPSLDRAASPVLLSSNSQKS
In short: as §1

FEV = target: T7, FEV (Homo sapiens, UniProt Q99581 1-238); conditions: protein: recombinant; tags: N-terminal GST; dsDNA, one strand shown
T7 sequence: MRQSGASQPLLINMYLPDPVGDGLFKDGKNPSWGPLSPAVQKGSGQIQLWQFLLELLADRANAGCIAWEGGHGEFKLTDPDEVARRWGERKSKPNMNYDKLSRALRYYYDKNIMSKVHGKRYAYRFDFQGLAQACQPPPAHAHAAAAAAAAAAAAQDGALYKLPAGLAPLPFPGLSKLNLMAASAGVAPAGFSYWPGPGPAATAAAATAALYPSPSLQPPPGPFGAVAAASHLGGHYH
In short: as §1

ETV5 = ETV5 (Homo sapiens, UniProt P41161 1-510); conditions: protein: recombinant; tags: N-terminal GST; dsDNA, one strand shown
In short: as §1

HSF1 = HSF1 (Homo sapiens, UniProt Q00613 1-529); conditions: protein: recombinant; tags: N-terminal GST; chain copies: 3; dsDNA, one strand shown
In short: as §1

SPIC = target: T8, SPIC (Homo sapiens, UniProt Q8N5J4 1-248); conditions: protein: recombinant; tags: N-terminal GST; dsDNA, one strand shown
T8 sequence: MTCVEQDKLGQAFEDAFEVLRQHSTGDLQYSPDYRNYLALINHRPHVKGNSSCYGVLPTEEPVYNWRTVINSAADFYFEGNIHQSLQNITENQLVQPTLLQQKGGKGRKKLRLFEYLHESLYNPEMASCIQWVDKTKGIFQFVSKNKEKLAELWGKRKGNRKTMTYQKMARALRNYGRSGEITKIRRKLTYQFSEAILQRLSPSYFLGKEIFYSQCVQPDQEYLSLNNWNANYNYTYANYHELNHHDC
In short: as §1

ELF4 = ELF4 (Homo sapiens, UniProt Q99607 1-663); conditions: protein: recombinant; tags: N-terminal GST; dsDNA, one strand shown
In short: as §1

ELK4 = target: T9, ELK4 (Homo sapiens, UniProt P28324-2 1-405); conditions: protein: recombinant; tags: N-terminal GST; dsDNA, one strand shown
T9 sequence: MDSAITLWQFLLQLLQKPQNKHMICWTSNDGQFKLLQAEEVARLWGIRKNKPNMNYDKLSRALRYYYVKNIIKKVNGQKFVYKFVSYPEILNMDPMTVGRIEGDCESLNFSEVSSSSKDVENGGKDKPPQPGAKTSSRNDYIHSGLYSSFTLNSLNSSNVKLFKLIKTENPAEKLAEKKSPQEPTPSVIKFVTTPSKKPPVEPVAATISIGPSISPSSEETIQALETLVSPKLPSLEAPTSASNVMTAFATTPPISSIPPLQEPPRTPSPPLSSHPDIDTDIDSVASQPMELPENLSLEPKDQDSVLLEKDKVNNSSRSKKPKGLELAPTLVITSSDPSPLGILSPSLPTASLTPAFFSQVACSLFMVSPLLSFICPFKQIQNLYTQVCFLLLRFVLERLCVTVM
In short: as §1

ETV2 = target: T10, ETV2 (Homo sapiens, UniProt O00321 1-342); conditions: protein: recombinant; tags: N-terminal GST; dsDNA, one strand shown
T10 sequence: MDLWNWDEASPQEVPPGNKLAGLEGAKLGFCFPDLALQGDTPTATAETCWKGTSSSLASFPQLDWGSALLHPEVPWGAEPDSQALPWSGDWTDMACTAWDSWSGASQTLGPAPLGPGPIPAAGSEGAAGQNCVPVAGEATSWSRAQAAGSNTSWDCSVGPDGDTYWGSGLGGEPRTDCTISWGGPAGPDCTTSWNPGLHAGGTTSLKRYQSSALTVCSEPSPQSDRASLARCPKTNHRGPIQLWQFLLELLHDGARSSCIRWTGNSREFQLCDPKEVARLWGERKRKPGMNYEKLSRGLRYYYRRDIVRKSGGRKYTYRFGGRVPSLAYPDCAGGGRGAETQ
In short: as §1

ELF3 = target: T11, ELF3 (Homo sapiens, UniProt P78545 1-371); conditions: protein: recombinant; tags: N-terminal GST; dsDNA, one strand shown
T11 sequence: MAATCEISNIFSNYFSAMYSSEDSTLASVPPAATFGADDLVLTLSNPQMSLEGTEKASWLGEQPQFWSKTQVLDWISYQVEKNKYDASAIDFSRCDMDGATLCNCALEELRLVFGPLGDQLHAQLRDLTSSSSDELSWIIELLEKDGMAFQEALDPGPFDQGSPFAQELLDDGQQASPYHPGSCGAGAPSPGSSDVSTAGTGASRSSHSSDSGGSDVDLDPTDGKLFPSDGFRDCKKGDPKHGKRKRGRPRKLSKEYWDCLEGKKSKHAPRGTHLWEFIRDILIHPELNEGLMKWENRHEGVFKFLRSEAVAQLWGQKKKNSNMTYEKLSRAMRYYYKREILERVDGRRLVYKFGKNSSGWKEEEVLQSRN
In short: as §1

CRX = CRX (Homo sapiens, UniProt O43186 1-299); conditions: protein: recombinant; tags: N-terminal GST; dsDNA, one strand shown
In short: as §1

ETV1 = ETV1 (Homo sapiens, UniProt P50549 1-477); conditions: protein: recombinant; tags: N-terminal GST; dsDNA, one strand shown
In short: as §1

Chain of HSF1 (Q00613 whole entry): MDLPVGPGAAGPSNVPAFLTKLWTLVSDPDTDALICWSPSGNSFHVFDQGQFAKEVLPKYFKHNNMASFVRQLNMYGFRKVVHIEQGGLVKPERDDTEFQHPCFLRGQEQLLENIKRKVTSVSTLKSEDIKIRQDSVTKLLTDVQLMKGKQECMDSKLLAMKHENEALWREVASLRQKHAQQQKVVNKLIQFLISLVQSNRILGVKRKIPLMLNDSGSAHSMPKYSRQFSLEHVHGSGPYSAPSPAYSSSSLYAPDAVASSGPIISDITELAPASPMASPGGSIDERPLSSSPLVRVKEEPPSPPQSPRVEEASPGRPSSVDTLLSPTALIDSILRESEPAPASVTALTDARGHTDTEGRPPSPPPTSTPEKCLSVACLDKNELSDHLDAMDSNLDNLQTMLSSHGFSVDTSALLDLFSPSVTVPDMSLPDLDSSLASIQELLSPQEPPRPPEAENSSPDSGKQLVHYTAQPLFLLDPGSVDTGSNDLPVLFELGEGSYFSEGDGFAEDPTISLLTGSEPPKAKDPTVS
Chain of CRX (O43186 whole entry): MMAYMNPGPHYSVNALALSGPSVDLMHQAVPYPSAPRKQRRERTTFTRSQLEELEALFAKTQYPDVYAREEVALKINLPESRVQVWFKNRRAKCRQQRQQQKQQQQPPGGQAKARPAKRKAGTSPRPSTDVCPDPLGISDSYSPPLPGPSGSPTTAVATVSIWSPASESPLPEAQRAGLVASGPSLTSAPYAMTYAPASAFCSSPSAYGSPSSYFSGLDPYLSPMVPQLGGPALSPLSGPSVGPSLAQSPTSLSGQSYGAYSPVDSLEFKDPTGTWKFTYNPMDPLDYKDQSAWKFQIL
Chain of ETV5 (P41161 whole entry): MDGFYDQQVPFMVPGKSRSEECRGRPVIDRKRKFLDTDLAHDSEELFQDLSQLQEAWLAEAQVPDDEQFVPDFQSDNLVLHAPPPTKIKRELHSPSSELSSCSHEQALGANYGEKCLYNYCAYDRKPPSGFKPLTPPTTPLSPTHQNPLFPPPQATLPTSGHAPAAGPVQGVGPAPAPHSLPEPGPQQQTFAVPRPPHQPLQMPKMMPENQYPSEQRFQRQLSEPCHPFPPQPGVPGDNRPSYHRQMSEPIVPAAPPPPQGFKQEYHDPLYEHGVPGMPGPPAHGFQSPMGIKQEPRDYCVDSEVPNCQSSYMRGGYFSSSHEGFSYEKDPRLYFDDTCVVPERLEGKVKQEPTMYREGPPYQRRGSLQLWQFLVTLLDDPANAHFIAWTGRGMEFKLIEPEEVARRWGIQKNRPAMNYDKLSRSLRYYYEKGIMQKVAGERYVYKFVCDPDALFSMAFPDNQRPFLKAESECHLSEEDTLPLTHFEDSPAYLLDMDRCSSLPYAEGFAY
Chain of ELF4 (Q99607 whole entry): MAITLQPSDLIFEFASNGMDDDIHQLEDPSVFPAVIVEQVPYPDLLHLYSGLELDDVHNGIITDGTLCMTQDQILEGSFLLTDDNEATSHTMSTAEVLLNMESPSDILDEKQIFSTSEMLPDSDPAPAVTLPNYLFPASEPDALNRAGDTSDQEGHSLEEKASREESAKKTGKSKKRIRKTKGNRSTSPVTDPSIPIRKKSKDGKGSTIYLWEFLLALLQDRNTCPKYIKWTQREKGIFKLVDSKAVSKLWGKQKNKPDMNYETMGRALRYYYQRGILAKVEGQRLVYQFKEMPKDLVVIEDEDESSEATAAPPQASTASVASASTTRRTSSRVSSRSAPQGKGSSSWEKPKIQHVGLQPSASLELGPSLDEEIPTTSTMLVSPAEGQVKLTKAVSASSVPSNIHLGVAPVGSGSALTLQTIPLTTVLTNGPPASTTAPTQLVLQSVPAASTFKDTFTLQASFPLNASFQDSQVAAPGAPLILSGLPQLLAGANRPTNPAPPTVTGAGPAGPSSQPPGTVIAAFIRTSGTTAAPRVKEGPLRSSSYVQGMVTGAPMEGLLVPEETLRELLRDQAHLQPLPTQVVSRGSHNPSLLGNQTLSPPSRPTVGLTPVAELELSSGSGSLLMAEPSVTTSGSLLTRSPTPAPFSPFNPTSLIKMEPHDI
Chain of SPIB (Q01892 whole entry): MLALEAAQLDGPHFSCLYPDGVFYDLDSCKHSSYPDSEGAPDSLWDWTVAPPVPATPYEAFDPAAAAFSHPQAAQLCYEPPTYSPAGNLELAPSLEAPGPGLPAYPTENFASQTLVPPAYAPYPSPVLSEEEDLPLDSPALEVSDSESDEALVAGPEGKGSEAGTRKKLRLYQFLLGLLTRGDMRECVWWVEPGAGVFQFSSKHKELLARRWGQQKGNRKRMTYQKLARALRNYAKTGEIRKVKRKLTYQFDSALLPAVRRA
Chain of ETV1 (P50549 whole entry): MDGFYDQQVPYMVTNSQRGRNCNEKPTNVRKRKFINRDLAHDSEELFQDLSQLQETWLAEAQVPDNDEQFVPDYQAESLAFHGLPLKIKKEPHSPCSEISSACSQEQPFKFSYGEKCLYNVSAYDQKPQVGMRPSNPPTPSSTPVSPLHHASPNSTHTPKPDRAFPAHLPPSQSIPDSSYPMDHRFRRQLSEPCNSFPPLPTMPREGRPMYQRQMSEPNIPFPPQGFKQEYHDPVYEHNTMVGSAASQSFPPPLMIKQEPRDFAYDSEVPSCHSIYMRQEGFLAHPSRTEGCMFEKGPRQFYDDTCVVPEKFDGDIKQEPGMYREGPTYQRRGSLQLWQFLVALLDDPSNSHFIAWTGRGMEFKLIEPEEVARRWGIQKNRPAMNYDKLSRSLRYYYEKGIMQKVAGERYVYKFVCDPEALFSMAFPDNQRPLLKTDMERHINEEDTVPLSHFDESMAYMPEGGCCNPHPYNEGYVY
Chain of ELF1 (P32519 whole entry): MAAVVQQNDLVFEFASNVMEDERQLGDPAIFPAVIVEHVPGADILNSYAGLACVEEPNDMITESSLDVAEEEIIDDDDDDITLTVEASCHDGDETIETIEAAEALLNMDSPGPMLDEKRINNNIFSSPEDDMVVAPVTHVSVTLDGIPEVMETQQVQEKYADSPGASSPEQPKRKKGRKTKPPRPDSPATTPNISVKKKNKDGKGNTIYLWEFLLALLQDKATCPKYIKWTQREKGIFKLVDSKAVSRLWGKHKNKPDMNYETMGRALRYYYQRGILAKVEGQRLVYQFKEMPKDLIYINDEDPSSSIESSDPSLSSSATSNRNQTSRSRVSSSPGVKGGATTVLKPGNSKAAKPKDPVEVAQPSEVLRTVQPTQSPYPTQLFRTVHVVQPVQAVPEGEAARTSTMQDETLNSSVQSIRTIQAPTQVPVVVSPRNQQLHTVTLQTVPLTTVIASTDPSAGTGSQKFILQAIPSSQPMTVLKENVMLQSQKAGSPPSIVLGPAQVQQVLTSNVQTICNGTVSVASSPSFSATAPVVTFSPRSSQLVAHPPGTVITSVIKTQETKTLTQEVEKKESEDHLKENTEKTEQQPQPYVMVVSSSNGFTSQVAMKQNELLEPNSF

ACTTTG
binding signal (FLI1): 1.27 fold enrichment (6-mer frequency, TF over GST control)
binding signal (ELK1): 1.29 fold enrichment (6-mer frequency, TF over GST control)
binding signal (GABPA): 1.12 fold enrichment (6-mer frequency, TF over GST control)
binding signal (ERG): 1.19 fold enrichment (6-mer frequency, TF over GST control)
binding signal (ELF1): 1.26 fold enrichment (6-mer frequency, TF over GST control)
binding signal (EHF): 1.19 fold enrichment (6-mer frequency, TF over GST control)
binding signal (SPI1): 1.2 fold enrichment (6-mer frequency, TF over GST control)
binding signal (SPIB): 1.16 fold enrichment (6-mer frequency, TF over GST control)
binding signal (ELK3): 1.07 fold enrichment (6-mer frequency, TF over GST control)
binding signal (FEV): 1.13 fold enrichment (6-mer frequency, TF over GST control)
binding signal (ETV5): 1.3 fold enrichment (6-mer frequency, TF over GST control)
binding signal (HSF1): 1.14 fold enrichment (6-mer frequency, TF over GST control)
binding signal (SPIC): 1.33 fold enrichment (6-mer frequency, TF over GST control)
binding signal (ELF4): 1.29 fold enrichment (6-mer frequency, TF over GST control)
binding signal (ELK4): 1.22 fold enrichment (6-mer frequency, TF over GST control)
binding signal (ETV2): 1.39 fold enrichment (6-mer frequency, TF over GST control)
binding signal (ELF3): 1.28 fold enrichment (6-mer frequency, TF over GST control)
binding signal (CRX): 1.18 fold enrichment (6-mer frequency, TF over GST control)
binding signal (ETV1): 1.21 fold enrichment (6-mer frequency, TF over GST control)
